Records with an inconclusive call do not appear. Activity calls are given as the source filed them. Unless noted, calls come from the whole dose curve; as a rule, active = well fitted curve in the direction sought with a large enough effect in the repeat runs; inconclusive = weak or mixed curves; inactive = no such curve, though single readings can be large; an effect the other way counts as inactive or inconclusive.
Tests used:
[1] = qHTS assay to identify small molecule agonists of the vitamin D receptor (VDR) signaling pathway - cell viability counter screen (AID 743224); note: series mostly up to about 63 µM; nearly all actives have a fitted effect of over 50% in size
How it was run: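 VDR-bla cells were preincubated 4 h at 37C/5% CO2, then exposed to compounds for 16 h. After the 2 h room-temperature bla FRET read, CellTiter-Glo was added to the same wells and luminescence read after 30 min.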

[2] = qHTS assay to identify small molecule antagonists of the vitamin D receptor (VDR) signaling pathway - cell viability counter screen (AID 743225); note: nearly all actives have a fitted effect of over 50% in size
How it was run: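 HEK293T VDR-bla; cpd + 1a,25-(OH)2D3 3 nM final, 16 h 37C/5% CO2; B/G FRET substrate 2 h RT; then CellTiter-Glo 30 min RT, luminescence.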

[3] = qHTS assay to identify small molecule agonists of the NFkB signaling pathway (AID 1159509; active = well fitted curve in the direction sought with a large enough effect in the signal ratio in the repeat runs, not every such curve was filed as active; the % refers to the signal ratio; note: series mostly up to about 61 µM)
How it was run: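 NFkB-bla ME-180 cells carry a beta-lactamase reporter under an NF-kB response element. They were plated overnight, then exposed to compounds for 5 h at 37 C. Read-out is LiveBLAzer FRET after 1.5 hr at room temperature (405 nm excitation; 460/530 nm emission).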

[4] = qHTS assay to identify small molecule agonists of the endoplasmic reticulum stress response signaling pathway (AID 1159516; active = well fitted activation curve with a large enough effect in the signal ratio in the repeat runs, not every such curve was filed as active; the % refers to the signal ratio)
How it was run: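 CellSensor ESRE-bla HeLa cells, carrying a beta-lactamase reporter driven by the ER stress response element, were plated overnight and exposed to compounds for 5 hr at 37 C. Reporter activity was read as FRET substrate fluorescence after 2 hr at room temperature.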

[5] = qHTS assay to identify small molecule antagonists of the retinoid-related orphan receptor gamma (ROR-gamma) signaling pathway - cell viability counter screen (AID 1159520); note: nearly all actives have a fitted effect of over 50% in size
How it was run: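 Cytotoxicity was read from cellular ATP (CellTiter-Glo luminescence) after 16 hr at 37 C with 1 uM doxycycline induction. The inducer was added 2 hr after compound transfer to Tet-on ROR gamma CHO cells.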

[6] = target: Nuclear receptor ROR-gamma (Homo sapiens) (UniProt P51449); assay: qHTS assay to identify small molecule antagonists of the retinoid-related orphan receptor gamma (ROR-gamma) signaling pathway (AID 1159521;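 note: CHO cells with doxycycline inducible ROR-gamma driving an RORE luciferase reporter; top concentration of the series differs between compounds; nearly all actives have a fitted effect of over 50% in size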)
How it was run: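 Cells were plated, rested 4 h at 37 C, exposed to compounds for 2 h, then given 1 uM final doxycycline hyclate to induce RORγ expression. After 16 h, ONE-Glo luminescence from the ROR response element reporter was measured.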

[7] = qHTS assay to identify small molecule agonists of the AP-1 signaling pathway - cell viability counter screen (AID 1159525; calls by dose curve; note: nearly all actives have a fitted effect of over 55% in size)
How it was run: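 Luminescent ATP readout (Cell Titer Glo, 30 min RT), normalised to DMSO and tetra n-octyl ammonium bromide controls. Cells were ME-180 AP-1-bla in 0.5% dialyzed FBS Opti-MEM, with a 5 h, 37 °C compound exposure.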

[8] = qHTS assay to identify small molecule agonists of the AP-1 signaling pathway (AID 1159526; calls by dose curve)
[9] = target: Retinoic acid receptor RXR-alpha (Homo sapiens) (UniProt P19793); assay: qHTS assay to identify small molecule agonists of the RXR signaling pathway (AID 1159527; calls by dose curve; note: nearly all actives have a fitted effect of over 35% in size; note: potency is the fitted concentration of half-maximal effect)
Chain of Retinoic acid receptor RXR-alpha (Homo sapiens) (P19793 whole entry, looked up): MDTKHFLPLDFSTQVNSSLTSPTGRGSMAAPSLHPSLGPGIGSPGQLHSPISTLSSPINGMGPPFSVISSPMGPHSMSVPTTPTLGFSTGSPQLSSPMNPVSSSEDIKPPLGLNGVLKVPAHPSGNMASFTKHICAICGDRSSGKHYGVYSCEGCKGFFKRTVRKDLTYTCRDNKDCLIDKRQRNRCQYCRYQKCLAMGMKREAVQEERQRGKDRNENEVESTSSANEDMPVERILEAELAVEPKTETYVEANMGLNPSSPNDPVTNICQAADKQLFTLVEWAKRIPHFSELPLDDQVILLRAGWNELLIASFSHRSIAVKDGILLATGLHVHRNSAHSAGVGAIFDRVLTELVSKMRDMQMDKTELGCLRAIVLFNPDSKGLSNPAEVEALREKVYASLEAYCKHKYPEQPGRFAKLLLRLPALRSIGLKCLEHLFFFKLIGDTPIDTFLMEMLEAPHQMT
How it was run: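 Cells plated at 2,000/well, rested 5 hr at 37 C, pin-dosed with DMSO compound solutions, incubated 16 hr, then loaded with B/G FRET substrate for 2 hr at RT before dual-emission fluorescence reading.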

[10] = qHTS assay to identify small molecule agonists of the RXR signaling pathway - cell viability counter screen (AID 1159529)
How it was run: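 Steps: seed RXR-alpha-UAS-bla HEK 293T cells in assay medium containing 2% charcoal-stripped FBS; incubate 5 hr; add compounds in DMSO; incubate 16 hr at 37 C; after the bla read, add CellTiter-Glo and read luminescence at 30 min.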

[11] = qHTS assay to identify small molecule antagonists of the retinoid acid receptor (RAR) signaling pathway - cell viability counter screen (AID 1159551); note: nearly all actives have a fitted effect of over 35% in size
How it was run: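 C3RL4 cells were seeded overnight at 37 C, then treated with compounds plus 1 uM (final) retinol for 6 h at 37 C. Viability was read as ATP by CellTiter-Glo luminescence after 30 min at room temperature.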

[12] = qHTS assay to identify small molecule antagonists of the retinoic acid receptor (RAR) signaling pathway (AID 1159552; note: nearly all actives have a fitted effect of over 50% in size)
How it was run: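 Retinol at 1 uM final stimulated RARE-luciferase expression in C3RL4 cells exposed to test compounds for 6 hr at 37 C. Reduced luminescence, read 30 min after detection reagent, indicated pathway antagonism.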

[13] = qHTS assay to identify small molecule agonists of the retinoic acid receptor (RAR) signaling pathway (AID 1159553)
How it was run: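 C3RL4 cells carrying a RARE luciferase reporter were plated overnight at 37 C, then exposed to compounds in DMSO for 6 hr at 37 C and 5% CO2. Luminescence was read 30 min after luciferase reagent addition at room temperature.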

[14] = qHTS assay to identify small molecule antagonists of the estrogen related receptor (ERR) signaling pathway from Tox21 library - cell viability counter screen (AID 1224834); note: nearly all actives have a fitted effect of over 30% in size
How it was run: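 ERR reporter cells were plated 6 h before compound addition, then exposed to test compounds in DMSO for 17.5 h at 37 C. Viability was read as CellTiter-Fluor fluorescence after a 30-minute incubation at 37 C.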

[15] = target: Luciferin 4-monooxygenase (Photinus pyralis) (UniProt P08659); assay: qHTS assay to identify small molecule inhibitors of firefly luciferase (AID 1224835); note: nearly all actives have a fitted effect of over 25% in size; note: potency is the fitted concentration of half-maximal effect
Chain of Luciferin 4-monooxygenase (Photinus pyralis) (P08659 whole entry, looked up): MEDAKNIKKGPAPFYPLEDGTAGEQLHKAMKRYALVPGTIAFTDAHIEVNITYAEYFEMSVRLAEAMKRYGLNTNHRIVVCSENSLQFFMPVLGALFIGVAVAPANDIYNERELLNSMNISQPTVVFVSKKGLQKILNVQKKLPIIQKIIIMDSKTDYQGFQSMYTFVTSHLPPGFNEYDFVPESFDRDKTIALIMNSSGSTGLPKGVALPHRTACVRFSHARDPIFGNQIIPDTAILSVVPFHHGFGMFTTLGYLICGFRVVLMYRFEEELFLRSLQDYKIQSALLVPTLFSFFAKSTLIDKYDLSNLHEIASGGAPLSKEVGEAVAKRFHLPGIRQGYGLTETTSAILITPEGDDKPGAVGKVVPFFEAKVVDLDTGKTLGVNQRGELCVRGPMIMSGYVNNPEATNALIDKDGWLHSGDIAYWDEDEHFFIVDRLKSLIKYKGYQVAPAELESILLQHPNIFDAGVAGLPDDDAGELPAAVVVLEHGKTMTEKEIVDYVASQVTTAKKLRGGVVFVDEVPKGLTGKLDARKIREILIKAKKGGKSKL
How it was run: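 Inhibition of purified Photinus luciferase is measured by luminescence. Substrate levels (D-luciferin, ATP) sit at their KM values. Each compound is tested in a concentration series.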

[16] = qHTS assay to identify small molecule agonists of the constitutive androstane receptor (CAR) signaling pathway - cell viability counter screen (AID 1224836); note: series mostly up to about 92 µM; nearly all actives have a fitted effect of over 45% in size
How it was run: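 Cells were seeded and incubated 4 hrs. Compounds were added across 15 concentrations together with PK11195 at 0.75 uM final. Plates were incubated 23 hrs at 37 C. CellTiter-Fluor was added and fluorescence measured.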

[17] = qHTS assay to identify small molecule antagonists of the constitutive androstane receptor (CAR) signaling pathway - cell viability counter screen (AID 1224837); note: series mostly up to about 92 µM; nearly all actives have a fitted effect of over 45% in size
How it was run: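 HepG2 cells stably expressing hCAR and a CYP2B6-2.2kb reporter were plated and pre-incubated 4 hr at 37 C/5% CO2, then given compounds at 15 concentrations plus 50 nM CITCO (final). After 23 hr, viability was read by CellTiter-Fluor fluorescence.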

[18] = target: Nuclear receptor subfamily 1 group I member 3 (Homo sapiens) (UniProt Q14994); assay: qHTS assay to identify small molecule antagonists of the constitutive androstane receptor (CAR) signaling pathway (AID 1224838); note: nearly all actives have a fitted effect of over 40% in size
Chain of Nuclear receptor subfamily 1 group I member 3 (Homo sapiens) (Q14994 whole entry, looked up): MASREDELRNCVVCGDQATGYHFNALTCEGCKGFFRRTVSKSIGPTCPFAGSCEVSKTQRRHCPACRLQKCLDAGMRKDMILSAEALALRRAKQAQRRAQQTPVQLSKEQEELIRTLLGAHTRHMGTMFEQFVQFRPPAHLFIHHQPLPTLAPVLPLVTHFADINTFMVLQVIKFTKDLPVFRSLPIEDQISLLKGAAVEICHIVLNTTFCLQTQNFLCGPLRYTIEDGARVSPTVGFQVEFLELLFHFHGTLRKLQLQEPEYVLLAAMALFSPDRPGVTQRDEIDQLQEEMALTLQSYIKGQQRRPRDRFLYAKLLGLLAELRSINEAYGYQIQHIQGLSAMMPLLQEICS
How it was run: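 HepG2 cells stably co-transfected with hCAR and a CYP2B6-2.2kb luciferase reporter were seeded 4 h before compound addition at 15 concentrations. Cells were stimulated with 50 nM CITCO (final) for 24 h at 37 C; luciferase luminescence was then read.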

[19] = qHTS assay to identify small molecule agonists of the endoplasmic reticulum stress response signaling pathway - cell viability counter screen (AID 1159517; calls by dose curve)
How it was run: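 HeLa cells carrying an ESRE-driven beta-lactamase reporter receive compound for 5 hr at 37 C. Cell viability is then gauged with CellTiter-Glo by luminescence, 30 min at room temperature.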

[20] = qHTS assay to identify small molecule agonists of the NFkB signaling pathway - cell viability counter screen (AID 1159515; calls by dose curve; note: series mostly up to about 61 µM; nearly all actives have a fitted effect of over 55% in size)
How it was run: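 NFkB-bla ME-180 cells, 2,000/well, were plated overnight at 37 C, 5% CO2, then exposed to compounds in DMSO for 5 hr. After the bla FRET read, CellTiter-Glo was added to the same wells; luminescence was read after 30 min at room temperature.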

Measured: Potency

CCC(C)C(=O)OCCc1ccccc1 (stereo not drawn)
active: [9] 43.6 µM | [15] 50.2 µM
not listed: [19] | [20]
inactive: all other assays above

CCC/C=C(\C=O)CC
not listed: [2] | [16] | [19] | [20]
inactive: all other assays above

CN(C)CC/C=C1/c2ccccc2COc2ccc(CC(=O)O)cc21
not listed: [7] | [20]
inactive: all other assays above

Nc1nc(-c2ccccc2)c(Br)c(=O)[nH]1
not listed: [16] | [20]
inactive: all other assays above

OC[C@@H](O)C(O)[C@@H](O)CO (stereo partly drawn)
active: [9] 1.57 µM
not listed: [2] | [16] | [17] | [20]
inactive: all other assays above

Cc1cc(C)c(C(=O)O)c(C)c1
not listed: [2] | [7] | [20]
inactive: all other assays above

OC1(c2ccc(Cl)cc2)CCNCC1
not listed: [20]
inactive: all other assays above

CC(=O)c1cc(C)oc1C
not listed: [7] | [16] | [17] | [20]
inactive: all other assays above

O=C[O][Al]([O]C=O)[O]C=O
active: [15] 63.3 µM
not listed: [7] | [20]
inactive: all other assays above

CCCCCC/C=C/C(=O)OC
not listed: [18] | [19] | [20]
inactive: all other assays above

CCCc1ccc(O)cc1
not listed: [16] | [17] | [20]
inactive: all other assays above

C=C(C)[C@@H]1CC=C(C)CC1
not listed: [2] | [3] | [6] | [7] | [12] | [13]
inactive: all other assays above

OC[C@H]1O[C@@H](O[C@@H]2[C@@H](CO)O[C@](O)(CO)[C@H]2O)[C@H](O)[C@@H](O)[C@H]1O
not listed: [20]
inactive: all other assays above

From PubChem BioAssay (Tox21)
